Data from ChEMBL document CHEMBL2218924, “A broad activity screen in support of a chemogenomic map for kinase signalling research and drug discovery” (Biochem J, 2013).

Columns and labels:
[1] = molecular target: T1, Ephrin type-A receptor 3 (Homo sapiens) (UniProt P29320); details: at 10 µM
T1 sequence (whole entry): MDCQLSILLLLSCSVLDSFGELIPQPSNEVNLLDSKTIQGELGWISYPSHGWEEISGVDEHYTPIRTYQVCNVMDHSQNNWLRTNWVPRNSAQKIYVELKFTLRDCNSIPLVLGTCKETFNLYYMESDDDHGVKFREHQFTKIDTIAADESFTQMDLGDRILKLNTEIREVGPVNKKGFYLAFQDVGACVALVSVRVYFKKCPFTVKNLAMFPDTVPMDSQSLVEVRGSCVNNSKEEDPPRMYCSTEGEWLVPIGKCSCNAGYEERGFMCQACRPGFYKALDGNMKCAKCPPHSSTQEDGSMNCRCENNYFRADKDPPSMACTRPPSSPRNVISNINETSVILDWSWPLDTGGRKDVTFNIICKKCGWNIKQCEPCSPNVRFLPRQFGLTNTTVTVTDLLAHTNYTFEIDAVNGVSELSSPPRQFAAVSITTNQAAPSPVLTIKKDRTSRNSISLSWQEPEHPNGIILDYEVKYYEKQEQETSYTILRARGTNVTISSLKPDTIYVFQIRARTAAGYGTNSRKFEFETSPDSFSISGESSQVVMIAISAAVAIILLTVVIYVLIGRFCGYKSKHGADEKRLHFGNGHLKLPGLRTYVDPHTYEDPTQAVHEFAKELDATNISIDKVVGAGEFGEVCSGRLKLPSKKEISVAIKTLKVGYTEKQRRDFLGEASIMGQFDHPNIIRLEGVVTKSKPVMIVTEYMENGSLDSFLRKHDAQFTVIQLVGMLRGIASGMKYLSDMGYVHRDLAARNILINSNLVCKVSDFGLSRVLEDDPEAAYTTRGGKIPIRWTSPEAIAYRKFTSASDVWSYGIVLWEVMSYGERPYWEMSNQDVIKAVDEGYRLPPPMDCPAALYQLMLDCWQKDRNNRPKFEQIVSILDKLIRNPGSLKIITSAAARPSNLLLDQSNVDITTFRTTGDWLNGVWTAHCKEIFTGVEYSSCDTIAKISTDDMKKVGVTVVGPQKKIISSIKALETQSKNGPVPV

[2] = molecular target: Ephrin type-A receptor 4 (Homo sapiens) (UniProt P54764); details: at 1 µM
[3] = molecular target: Ephrin type-A receptor 4 (Homo sapiens) (UniProt P54764); details: at 10 µM
[4] = molecular target: Ephrin type-A receptor 5 (Homo sapiens) (UniProt P54756); details: at 10 µM
[5] = molecular target: Ephrin type-A receptor 7 (Homo sapiens) (UniProt Q15375); details: at 10 µM
[6] = molecular target: T2, Ephrin type-B receptor 3 (Homo sapiens) (UniProt P54753); details: at 10 µM
T2 sequence (whole entry): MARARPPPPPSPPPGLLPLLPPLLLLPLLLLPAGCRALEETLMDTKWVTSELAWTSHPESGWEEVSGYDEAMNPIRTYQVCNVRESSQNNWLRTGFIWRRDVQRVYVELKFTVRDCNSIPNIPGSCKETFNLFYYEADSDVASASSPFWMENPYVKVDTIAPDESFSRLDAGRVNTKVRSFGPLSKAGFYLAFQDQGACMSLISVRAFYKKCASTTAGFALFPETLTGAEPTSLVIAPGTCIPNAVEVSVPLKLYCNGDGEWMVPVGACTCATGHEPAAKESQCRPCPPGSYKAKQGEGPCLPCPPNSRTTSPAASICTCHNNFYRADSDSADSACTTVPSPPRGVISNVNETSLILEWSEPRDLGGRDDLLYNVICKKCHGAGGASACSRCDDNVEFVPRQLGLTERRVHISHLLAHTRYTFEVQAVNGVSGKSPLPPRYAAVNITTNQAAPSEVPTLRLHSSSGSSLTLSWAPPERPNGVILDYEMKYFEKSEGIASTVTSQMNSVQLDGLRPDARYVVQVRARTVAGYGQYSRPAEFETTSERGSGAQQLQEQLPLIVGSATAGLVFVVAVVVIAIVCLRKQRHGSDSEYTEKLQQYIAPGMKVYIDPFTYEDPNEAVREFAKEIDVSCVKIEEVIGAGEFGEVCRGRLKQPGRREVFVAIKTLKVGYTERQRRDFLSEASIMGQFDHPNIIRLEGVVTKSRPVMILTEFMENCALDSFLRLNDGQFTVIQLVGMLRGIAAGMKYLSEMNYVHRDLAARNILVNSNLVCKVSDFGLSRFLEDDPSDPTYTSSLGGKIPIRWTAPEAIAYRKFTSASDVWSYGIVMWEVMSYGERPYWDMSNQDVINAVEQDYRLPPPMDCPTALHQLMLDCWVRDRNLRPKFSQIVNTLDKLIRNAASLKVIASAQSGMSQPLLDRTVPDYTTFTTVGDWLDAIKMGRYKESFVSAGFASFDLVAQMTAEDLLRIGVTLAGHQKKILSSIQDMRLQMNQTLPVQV

[7] = molecular target: T3, Ephrin type-B receptor 4 (Homo sapiens) (UniProt P54760); details: at 1 µM
T3 sequence (whole entry): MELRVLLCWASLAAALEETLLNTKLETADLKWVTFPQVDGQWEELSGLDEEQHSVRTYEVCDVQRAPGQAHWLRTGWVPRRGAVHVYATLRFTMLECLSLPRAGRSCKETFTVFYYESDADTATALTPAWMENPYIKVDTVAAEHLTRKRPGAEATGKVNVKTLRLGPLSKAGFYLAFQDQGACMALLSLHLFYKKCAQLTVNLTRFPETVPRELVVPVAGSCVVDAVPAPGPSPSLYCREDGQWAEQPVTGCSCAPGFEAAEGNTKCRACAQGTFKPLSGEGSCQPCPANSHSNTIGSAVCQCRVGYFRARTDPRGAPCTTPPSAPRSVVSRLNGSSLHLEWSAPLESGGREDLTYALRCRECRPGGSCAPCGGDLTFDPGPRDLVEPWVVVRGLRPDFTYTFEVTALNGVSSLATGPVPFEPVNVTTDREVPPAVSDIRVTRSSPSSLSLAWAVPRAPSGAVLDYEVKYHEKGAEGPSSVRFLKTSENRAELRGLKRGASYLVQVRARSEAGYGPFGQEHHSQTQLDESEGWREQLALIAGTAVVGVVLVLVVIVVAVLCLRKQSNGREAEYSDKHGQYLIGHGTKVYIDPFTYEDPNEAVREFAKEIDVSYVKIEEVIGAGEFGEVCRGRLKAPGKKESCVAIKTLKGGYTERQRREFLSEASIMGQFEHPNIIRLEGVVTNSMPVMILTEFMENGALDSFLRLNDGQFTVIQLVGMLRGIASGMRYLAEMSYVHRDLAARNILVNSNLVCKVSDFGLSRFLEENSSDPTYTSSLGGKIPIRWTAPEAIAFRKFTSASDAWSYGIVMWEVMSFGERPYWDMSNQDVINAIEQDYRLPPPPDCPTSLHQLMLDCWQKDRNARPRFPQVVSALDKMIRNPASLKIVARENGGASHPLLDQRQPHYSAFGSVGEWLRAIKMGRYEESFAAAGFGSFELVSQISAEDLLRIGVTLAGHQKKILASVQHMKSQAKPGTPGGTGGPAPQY

[8] = molecular target: T3, Ephrin type-B receptor 4 (Homo sapiens); details: at 10 µM
[9] = molecular target: Receptor tyrosine-protein kinase erbB-4 (Homo sapiens) (UniProt Q15303); details: at 10 µM
[10] = molecular target: Ephrin type-A receptor 5 (Homo sapiens) (UniProt P54756); details: at 1 µM
[11] = molecular target: T2, Ephrin type-B receptor 3 (Homo sapiens); details: at 1 µM
[12] = molecular target: Focal adhesion kinase 1 (Homo sapiens) (UniProt Q05397); details: at 1 µM

Sequence of Ephrin type-A receptor 5 (Homo sapiens) (P54756 whole entry): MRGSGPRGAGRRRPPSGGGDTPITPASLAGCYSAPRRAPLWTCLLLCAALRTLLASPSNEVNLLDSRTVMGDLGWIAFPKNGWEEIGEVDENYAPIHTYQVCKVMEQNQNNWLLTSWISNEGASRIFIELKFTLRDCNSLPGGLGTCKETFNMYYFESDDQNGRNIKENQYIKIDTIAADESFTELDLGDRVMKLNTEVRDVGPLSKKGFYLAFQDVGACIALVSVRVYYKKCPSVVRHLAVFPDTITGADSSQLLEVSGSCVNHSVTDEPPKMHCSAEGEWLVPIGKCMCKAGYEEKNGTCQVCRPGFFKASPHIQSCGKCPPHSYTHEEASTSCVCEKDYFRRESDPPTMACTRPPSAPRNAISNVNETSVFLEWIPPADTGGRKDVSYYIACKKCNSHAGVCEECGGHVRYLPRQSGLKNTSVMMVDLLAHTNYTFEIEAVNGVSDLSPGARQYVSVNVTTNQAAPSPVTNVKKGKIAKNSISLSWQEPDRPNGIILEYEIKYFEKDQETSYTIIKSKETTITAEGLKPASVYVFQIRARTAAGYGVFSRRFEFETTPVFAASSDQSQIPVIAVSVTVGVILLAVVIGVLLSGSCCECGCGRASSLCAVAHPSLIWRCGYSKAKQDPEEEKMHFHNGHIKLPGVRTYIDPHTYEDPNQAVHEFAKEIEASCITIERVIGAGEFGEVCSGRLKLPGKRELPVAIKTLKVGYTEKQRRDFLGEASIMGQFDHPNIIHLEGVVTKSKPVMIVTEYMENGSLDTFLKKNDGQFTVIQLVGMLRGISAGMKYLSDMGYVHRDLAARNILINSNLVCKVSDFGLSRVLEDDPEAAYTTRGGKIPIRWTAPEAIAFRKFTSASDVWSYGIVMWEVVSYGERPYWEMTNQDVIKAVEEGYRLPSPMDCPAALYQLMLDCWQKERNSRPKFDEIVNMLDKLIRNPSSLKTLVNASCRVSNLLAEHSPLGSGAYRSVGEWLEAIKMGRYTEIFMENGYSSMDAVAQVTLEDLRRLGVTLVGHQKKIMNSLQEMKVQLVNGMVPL
Sequence of Receptor tyrosine-protein kinase erbB-4 (Homo sapiens) (Q15303 whole entry): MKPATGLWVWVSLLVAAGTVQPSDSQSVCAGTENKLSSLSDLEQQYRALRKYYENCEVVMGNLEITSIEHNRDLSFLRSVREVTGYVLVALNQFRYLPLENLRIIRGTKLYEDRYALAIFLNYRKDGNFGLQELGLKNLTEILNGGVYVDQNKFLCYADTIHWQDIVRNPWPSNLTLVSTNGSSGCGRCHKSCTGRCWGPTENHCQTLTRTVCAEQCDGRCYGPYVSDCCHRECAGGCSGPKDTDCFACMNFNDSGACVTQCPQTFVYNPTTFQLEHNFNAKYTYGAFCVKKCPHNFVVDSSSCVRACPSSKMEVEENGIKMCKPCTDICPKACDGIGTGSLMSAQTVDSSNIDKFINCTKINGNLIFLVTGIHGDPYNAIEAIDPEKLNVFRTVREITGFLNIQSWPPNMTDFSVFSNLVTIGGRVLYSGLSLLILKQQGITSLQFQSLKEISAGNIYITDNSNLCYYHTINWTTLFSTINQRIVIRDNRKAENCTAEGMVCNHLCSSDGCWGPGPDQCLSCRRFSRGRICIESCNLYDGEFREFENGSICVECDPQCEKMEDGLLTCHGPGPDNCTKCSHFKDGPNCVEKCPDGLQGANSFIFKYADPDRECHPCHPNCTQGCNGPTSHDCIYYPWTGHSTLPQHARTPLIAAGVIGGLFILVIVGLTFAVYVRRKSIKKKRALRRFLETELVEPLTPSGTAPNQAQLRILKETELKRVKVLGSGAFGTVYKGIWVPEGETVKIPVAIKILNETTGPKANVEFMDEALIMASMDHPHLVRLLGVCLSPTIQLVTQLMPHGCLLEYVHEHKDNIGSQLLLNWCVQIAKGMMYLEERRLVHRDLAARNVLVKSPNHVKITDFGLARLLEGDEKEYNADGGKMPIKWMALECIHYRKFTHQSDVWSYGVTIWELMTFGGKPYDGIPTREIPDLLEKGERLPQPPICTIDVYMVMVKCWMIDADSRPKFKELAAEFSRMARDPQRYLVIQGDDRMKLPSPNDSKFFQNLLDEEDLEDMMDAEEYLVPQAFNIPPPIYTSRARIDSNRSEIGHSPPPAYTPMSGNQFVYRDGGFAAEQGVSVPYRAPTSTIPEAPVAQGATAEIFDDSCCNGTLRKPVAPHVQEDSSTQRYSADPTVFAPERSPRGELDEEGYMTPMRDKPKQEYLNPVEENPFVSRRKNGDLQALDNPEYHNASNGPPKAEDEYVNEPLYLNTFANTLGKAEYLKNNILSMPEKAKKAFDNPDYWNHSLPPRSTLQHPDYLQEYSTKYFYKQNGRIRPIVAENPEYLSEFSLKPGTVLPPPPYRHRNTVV
Sequence of Ephrin type-A receptor 7 (Homo sapiens) (Q15375 28-998 limits assumed): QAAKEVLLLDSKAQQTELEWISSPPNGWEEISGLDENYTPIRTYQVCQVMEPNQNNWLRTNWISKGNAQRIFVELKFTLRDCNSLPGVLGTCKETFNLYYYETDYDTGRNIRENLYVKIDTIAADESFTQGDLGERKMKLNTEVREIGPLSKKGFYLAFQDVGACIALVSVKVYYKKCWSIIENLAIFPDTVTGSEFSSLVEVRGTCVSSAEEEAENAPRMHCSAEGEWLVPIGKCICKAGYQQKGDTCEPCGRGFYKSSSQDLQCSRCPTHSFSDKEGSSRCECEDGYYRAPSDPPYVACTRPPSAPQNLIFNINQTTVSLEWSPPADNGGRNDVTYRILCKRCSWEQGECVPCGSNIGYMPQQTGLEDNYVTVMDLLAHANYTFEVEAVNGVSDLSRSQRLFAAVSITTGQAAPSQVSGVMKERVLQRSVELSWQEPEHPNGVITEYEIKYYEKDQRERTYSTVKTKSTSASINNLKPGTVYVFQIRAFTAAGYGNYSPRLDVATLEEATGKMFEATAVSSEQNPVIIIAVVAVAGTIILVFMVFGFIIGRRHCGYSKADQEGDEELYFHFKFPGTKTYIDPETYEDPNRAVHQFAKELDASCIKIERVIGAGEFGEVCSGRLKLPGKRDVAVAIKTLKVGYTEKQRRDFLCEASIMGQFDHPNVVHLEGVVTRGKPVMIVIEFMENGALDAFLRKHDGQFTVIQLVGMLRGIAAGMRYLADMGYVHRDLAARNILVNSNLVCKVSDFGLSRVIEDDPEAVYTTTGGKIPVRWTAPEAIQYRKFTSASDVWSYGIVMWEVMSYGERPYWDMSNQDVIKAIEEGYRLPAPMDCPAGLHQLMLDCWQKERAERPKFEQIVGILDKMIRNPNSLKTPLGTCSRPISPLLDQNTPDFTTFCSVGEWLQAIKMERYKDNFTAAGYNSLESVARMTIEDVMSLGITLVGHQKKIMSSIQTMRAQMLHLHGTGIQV
Sequence of Ephrin type-A receptor 4 (Homo sapiens) (P54764 whole entry): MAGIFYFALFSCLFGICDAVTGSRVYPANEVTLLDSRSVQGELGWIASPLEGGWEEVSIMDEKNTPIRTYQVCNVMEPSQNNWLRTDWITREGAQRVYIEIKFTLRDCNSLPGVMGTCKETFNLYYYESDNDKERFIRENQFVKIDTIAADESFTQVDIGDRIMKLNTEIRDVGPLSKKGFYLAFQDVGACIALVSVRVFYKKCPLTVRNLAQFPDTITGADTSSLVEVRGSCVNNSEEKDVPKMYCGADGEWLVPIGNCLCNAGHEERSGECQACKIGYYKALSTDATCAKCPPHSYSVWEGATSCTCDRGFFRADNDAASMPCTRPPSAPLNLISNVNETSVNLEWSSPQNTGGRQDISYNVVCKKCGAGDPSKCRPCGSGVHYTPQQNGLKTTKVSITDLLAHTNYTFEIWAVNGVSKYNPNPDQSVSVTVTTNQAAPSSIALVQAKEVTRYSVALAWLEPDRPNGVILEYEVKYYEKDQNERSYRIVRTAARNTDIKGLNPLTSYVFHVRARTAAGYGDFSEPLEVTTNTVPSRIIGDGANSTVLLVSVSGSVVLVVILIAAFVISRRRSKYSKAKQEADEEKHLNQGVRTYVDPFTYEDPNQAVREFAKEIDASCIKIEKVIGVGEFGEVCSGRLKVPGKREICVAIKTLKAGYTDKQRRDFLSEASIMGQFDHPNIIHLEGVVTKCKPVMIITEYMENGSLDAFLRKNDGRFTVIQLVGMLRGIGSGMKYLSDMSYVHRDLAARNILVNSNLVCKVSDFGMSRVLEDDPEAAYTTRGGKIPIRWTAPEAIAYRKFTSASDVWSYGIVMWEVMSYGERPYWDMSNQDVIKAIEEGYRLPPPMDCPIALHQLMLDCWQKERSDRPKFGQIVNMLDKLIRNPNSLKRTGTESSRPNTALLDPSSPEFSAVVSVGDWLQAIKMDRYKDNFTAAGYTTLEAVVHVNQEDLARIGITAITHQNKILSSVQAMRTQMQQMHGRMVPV

| SMILES | residual activity [1] | residual activity [2] | residual activity [3] | residual activity [4] | residual activity [5] | residual activity [6] | residual activity [7] | residual activity [8] | residual activity [9] | residual activity [10] | residual activity [11] | residual activity [12] |
| --- | --- | --- | --- | --- | --- | --- | --- | --- | --- | --- | --- | --- |
| CSc1nc(-c2ccc(F)cc2)c(-c2ccnc(NC(C)c3ccccc3)c2)[nH]1 (stereo not drawn) | 97% | 102% | 91% | 97% | 95% | 80% | 99% | 88% | 85% |  |  |  |
| NCCNc1ncc(C(N)=O)c(Nc2cccc(C(F)(F)F)c2)n1 |  |  |  | 74% | 72% | 111% | 102% | 101% | 75% | 102% | 113% (inactive) | 64% |
